Laboratory results from PubChem BioAssay (NCATS).
Values joined by “and” are separate entries in the source; they are usually repeats but may differ in a detail not shown here. Identical values can stand only once. Results filed as inconclusive are left out. A number with no mark means an inactive call. Active and inactive are the calls of the source. Unless noted, the call rests on the fitted dose curve; in most records, active means well fitted curve in the direction sought with a large enough effect; inconclusive means small, poorly fitted or top-dose-only effect, or another doubt; inactive means no such curve, though single readings can be large; an effect the other way counts as inactive or inconclusive.

Experiment: qHTS assay for small molecule agonists of the antioxidant response element (ARE) signaling pathway measured by Nrf2-dependant transcriptional activity (AID 720636; active means well fitted curve in the direction sought with a large enough effect in the repeat runs; an effect the other way counts as inactive or inconclusive; further: potency means the concentration at half of the fitted maximal effect)
Conditions: ARE-luc HepG2, Nrf2 luciferase reporter, 16 h; series mostly up to 92.4 µM
In short: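 First, ARE-luc HepG2 cells attached for 6 hr at 37 C in 1% dialyzed FBS medium. Next, compound or DMSO was added and incubated 16 hr. Finally, ONE-Glo reagent was added and luminescence measured after 30 min.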

SMILES	Potency
CC(C)(Oc1ccc(Cl)cc1)C(=O)O	inactive
CN(C)C(=S)SC(=S)N(C)C	inactive
CC(=O)Oc1ccc(C(c2ccc(OC(C)=O)cc2)c2ccccn2)cc1	inactive
Oc1c(I)cc(Cl)c2cccnc12	5.96 µM (active)
O=C1OC(c2ccc(O)cc2)(c2ccc(O)cc2)c2ccccc21	inactive

Experiment: qHTS assay for small molecule antagonists of the retinoid-related orphan receptor gamma (ROR-gamma) signaling pathway - cell viability counter screen (AID 720652; active means well fitted curve in the direction sought with a large enough effect in the repeat runs; an effect the other way counts as inactive or inconclusive;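 further: CHO reporter cells with doxycycline-induced ROR-gamma expression; compound exposure lasted 16 hr before ATP read; on the % scale 0 is the no-effect control and ±100 the full control effect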)
Conditions: RORgamma reporter cell line viability counter screen; series mostly up to 92.2 µM
In short: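 Cytotoxicity is quantified via intracellular ATP (CellTiter-Glo luminescence) in doxycycline-induced CHO ROR response element-luciferase reporter cells treated with compound for 16 hr at 37 C, 5% CO2.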

SMILES	Potency
CC(=O)Oc1ccc(C(c2ccc(OC(C)=O)cc2)c2ccccn2)cc1	inactive
Oc1ccc(Cl)cc1Sc1cc(Cl)ccc1O	inactive
O=C1OC(c2ccc(O)cc2)(c2ccc(O)cc2)c2ccccc21	inactive

Experiment: qHTS assay for small molecule agonists of the antioxidant response element (ARE) signaling pathway measured by Nrf2-dependant transcriptional activity - cell viability counter screen (AID 720653; active means well fitted curve in the direction sought with a large enough effect in the repeat runs; an effect the other way counts as inactive or inconclusive; further: on the % scale 0 is the no-effect control and ±100 the full control effect)
Conditions: ARE-bla HepG2 viability, CellTiter-Glo ATP luminescence, 16 h; stronger effect = lower value
In short: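 ARE-bla HepG2 cells (2,000/well) rested 5 hrs at 37C/5% CO2, then exposed to compounds in DMSO for 16 hrs. Viability was read in the same wells as intracellular ATP by luminescence, 30 min at room temperature after reagent addition.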

SMILES	max response
CC(C)(Oc1ccc(Cl)cc1)C(=O)O	10.5%
CN(C)C(=S)SC(=S)N(C)C	4.33%
CC(=O)Oc1ccc(C(c2ccc(OC(C)=O)cc2)c2ccccn2)cc1	4.78%
Oc1c(I)cc(Cl)c2cccnc12	-8.01%
O=C1OC(c2ccc(O)cc2)(c2ccc(O)cc2)c2ccccc21	4.44% and -20.6%

Experiment: qHTS Assay for Identifying Gametocytocidal Compounds (AID 743244); further: potency means the concentration at half of the fitted maximal effect;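 on max response: on the % scale 0 is the no-effect control and ±100 the full control effect; actives lower the fluorescent signal which means gametocytes are killed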
Conditions: P. falciparum 3D7 stage III-V gametocytes, alamarBlue, 72 h; max response: stronger effect = lower value
In short: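 P. falciparum 3D7 stage III–V gametocytes (20,000 cells/well) were exposed to compounds for 72 h at 37 °C, 5% CO2. AlamarBlue was then added for 24 h; decreased resorufin fluorescence (Ex 525/Em 598 nm) indicated loss of viability.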

SMILES	max response	Potency
O=c1[nH]c(=O)n([C@H]2C[C@H](O)[C@@H](CO)O2)cc1C(F)(F)F	15%	–
Cc1c(C)n(Cc2ccccc2)c2ccc(C(=O)OCCN(C)C)cc12	28.3%	–
CC(C)(Oc1ccc(Cl)cc1)C(=O)O	6.9%	–
O=C(OCCOCCO)c1ccccc1Nc1cccc(C(F)(F)F)c1	12.2%	–
CC(=O)OCC(=O)NCCCOc1cccc(CN2CCCCC2)c1	8.95% and 5.62%	–
CN(C)CC/C=C1/c2ccccc2COc2ccc(CC(=O)O)cc21	3.04%	–
CC(=O)Oc1ccc(C(c2ccc(OC(C)=O)cc2)c2ccccn2)cc1	7.87%	–
NC(=O)C(=O)N/N=C/c1ccc([N+](=O)[O-])o1	–	17.8 µM (active)
CCN1CCC[C@H]1CNC(=O)c1c(OC)ccc(Br)c1OC	-8.08%	–
CCCCC1=NC2(CCCC2)C(=O)N1Cc1ccc(-c2ccccc2-c2nn[nH]n2)cc1	1.29%	–
CC(=O)Oc1ccc2c(c1)CC[C@@H]1[C@@H]2CC[C@]2(C)[C@@H](O)CC[C@@H]12	0.116%	–
CC(=O)OCC(=O)[C@@]12OC(C)(C)O[C@@H]1C[C@H]1[C@@H]3C[C@H](F)C4=CC(=O)C=C[C@]4(C)[C@@]3(F)[C@@H](O)C[C@@]12C	1.24%	–
OC(CCN1CCCCC1)(c1ccccc1)c1ccccc1	13.3%	–
CCCCOc1ccc(OCCCN2CCOCC2)cc1	1.4%	–
CN1C2CCC1CC(OC(=O)c1c[nH]c3ccccc13)C2 (centres undefined)	9.76%	–
Oc1c(I)cc(Cl)c2cccnc12	–	7.94 µM (active)
CN=C(NC#N)Nc1ccc(C2=NNC(=O)CC2C)cc1 (centres undefined)	-3.79%	–
COc1ccc(CN2CCN(C(c3ccc(F)cc3)c3ccc(F)cc3)CC2)c(OC)c1OC	1.04%	–
CC(=O)OCC(=O)[C@@]1(OC(C)=O)[C@@H](C)C[C@H]2[C@@H]3C[C@H](F)C4=CC(=O)C=C[C@]4(C)[C@@]3(F)[C@@H](O)C[C@@]21C	29%	–
CCN(CC)CCNC(=O)COc1ccc(Cl)cc1	-6.47%	–
CN=C(NC#N)NCCSCc1csc(N=C(N)N)n1	5.67%	–
CN1CCC(=C2c3ccccc3Sc3ccccc32)CC1	–	15.8 µM (active)
O=C(Nc1ccc(Cl)c(Cl)c1)C1CC1	14%	–
OCc1ccccc1O	23.6%	–
Cc1cccc(C)c1NC(=O)CN1CCN(CCCC(c2ccc(F)cc2)c2ccc(F)cc2)CC1	0.546%	–
Cc1ncc(CSSCc2cnc(C)c(O)c2CO)c(CO)c1O	-2.24%	–
